# A549 tox – counter-screen for Nrf2 inhibitors: cytotoxicity in A549 cells; actives 0.16% (n = 390,000); A549 ARE-Fluc cells, CellTiter-Fluor viability, 18-24 h; Potency, µM (titrated, usually from 46 µM), without a hit: at the top dose activity change, negative = cytotoxicity, usual class: inhibitors; AID 504648; note: % is set by controls: 0 for no effect and ±100 for the full control effect
#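 A549 ARE_Fluc cells in 5% FBS OPTI-MEM were exposed to compounds in concentration-response for 18-24 h at 37 deg C. Viability was read by CellTiter-Fluor fluorescence (Ex 405/Em 525) after 30 min, before the luciferase read.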
# IDH1 R132H inh – inhibitors of human mutant IDH1 R132H | O75874 | IDH1-R132H enzyme, NADPH consumption, diaphorase/resazurin fluorescence | Potency, µM (titrated, usually from 76.6 µM), inactives show at the top dose activity change, negative = inhibition, usual class: inhibitors | actives 0.093% (n = 390,000); note: % is set by controls: 0 for no effect and ±100 for the full control effect; nearly all actives have a fitted effect of over 65% in size
#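 IDH1-R132H (0.5 ug/mL) preincubated 30 min with compound, then NADPH (0.016 mM) and alpha-KG (2 mM) added; 80 min at RT, pH 7.5. Remaining NADPH coupled via diaphorase/resazurin to fluorescence (540/590 nm); concentration-response curves normalized to no-enzyme control.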
# Mito fusion yeast – mitochondrial division inhibition or fusion activation; S. cerevisiae fusion-defective mutant growth rescue, CellTiterGlo 48 h; Potency, µM (doses to about 46.1 µM), for inactives: at the top dose growth rescue (activation), most hits filed as activators; actives 0.23% (n = 320,000); note: % of control where 0% means no effect; nearly all actives have a fitted effect of over 45% in size
#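 S. cerevisiae fusion-defective temperature-sensitive mutants (e.g. fzo1-1, mgm1-5) grown 48 h at 37C in YPEG (ethanol/glycerol non-fermentable) medium with 23 nl compound per well; growth rescue read as CellTiterGlo luminescence.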
# TrxR1 substrate – substrates of rat thioredoxin reductase 1. O89049. purified TrxR1 substrate turnover, NADPH consumption readout. Potency, µM (top dose mostly 114 µM), for inactives: at the highest dose activity change, negative = substrate turnover. actives 0.01% (n = 390,000). AID 588456; note: % is set by controls: 0 for no effect and ±100 for the full control effect; nearly all actives have a fitted effect of over 50% in size
# Target sequence (O89049 whole entry, looked up): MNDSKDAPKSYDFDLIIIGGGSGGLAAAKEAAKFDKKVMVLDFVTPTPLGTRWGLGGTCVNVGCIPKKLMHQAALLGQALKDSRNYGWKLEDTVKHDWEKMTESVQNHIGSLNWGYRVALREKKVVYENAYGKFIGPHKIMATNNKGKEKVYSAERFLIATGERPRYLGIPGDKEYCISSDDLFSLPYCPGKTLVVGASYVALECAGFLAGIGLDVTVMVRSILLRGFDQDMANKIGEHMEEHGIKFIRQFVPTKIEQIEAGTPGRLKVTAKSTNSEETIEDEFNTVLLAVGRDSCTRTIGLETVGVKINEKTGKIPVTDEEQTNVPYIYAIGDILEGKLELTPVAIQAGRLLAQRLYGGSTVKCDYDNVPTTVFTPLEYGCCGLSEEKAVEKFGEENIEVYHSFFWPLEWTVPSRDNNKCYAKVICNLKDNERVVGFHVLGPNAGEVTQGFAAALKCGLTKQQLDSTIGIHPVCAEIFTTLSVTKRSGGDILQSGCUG
#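 Rat TrxR1, dispensed at 90 nM, was prereduced with 400 uM NADPH (final) for 5 min at ~22 deg C, then incubated with compound 15 min before 400 uM selenite. A first-read NADPH fluorescence drop versus no-compound background flagged substrates.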
# rTrxR1 inhibitor – rat TrxR1 inhibition; O89049; recombinant rTrxR1, NADPH fluorescence consumption, selenite substrate; Potency, µM (doses to about 114 µM), for inactives: top-dose activity change, negative = inhibition, actives largely listed as inhibitors; actives 1% (n = 390,000); note: % is set by controls: 0 for no effect and ±100 for the full control effect; nearly all actives have a fitted effect of over 65% in size
#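 Rat TrxR1 (90 nM in the dispensed reagent) was pre-reduced with 400 uM NADPH for 5 min at room temperature, then incubated with compound for 15 min. After 400 uM selenite was added, NADPH fluorescence (Ex 340/Em 450 nm) was followed for 8 min.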
# Nrf2 inh – blocks Nrf2 signaling. A549 ARE-Fluc reporter, luciferase luminescence, 18-24 h. actives 2.1% (n = 360,000). AID 504444. Potency, µM (highest dose often 46 µM), for the others: top-dose activity change, negative = inhibition, actives largely listed as inhibitors; note: % is set by controls: 0 for no effect and ±100 for the full control effect; nearly all actives have a fitted effect of over 60% in size
#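 Two sequential reads on A549 ARE_Fluc cells exposed to compound for 18-24 h: a CellTiter-Fluor fluorescence read for viability, then a luciferase luminescence read for Nrf2/ARE activity.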
# Numbers without * were called inactive; ? = inconclusive; nt = not tested or not shown; [ ] = dose if it differs, or a comment. Sampled rows, rich in hits. Any-hit rate of the full collection: about 3.1%. Calls come from the whole dose curve; as a rule, active = well fitted curve in the direction sought with a large enough effect; inconclusive = small, poorly fitted or top-dose-only effect, or another doubt; inactive = no such curve, though single readings can be large; an effect the other way counts as inactive or inconclusive. Potency is the fitted concentration of half-maximal effect.
SMILES,A549 tox,IDH1 R132H inh,Mito fusion yeast,TrxR1 substrate,rTrxR1 inhibitor,Nrf2 inh
O=C(NCc1cccnc1)c1ccc(NS(=O)(=O)c2cccc([N+](=O)[O-])c2)cc1,0%,1%,nt,3%[11.4 µM],7%[11.4 µM],-6%
COc1ccc(NC(=O)/C(C#N)=C/c2cc(C)n(-c3ccc(N4CCOCC4)c([N+](=O)[O-])c3)c2C)cc1,-12%,11%,10%,-16%,0%,6.5µM*
Cc1cccc(Nc2ccc(S(=O)(=O)N3CCOCC3)cc2[N+](=O)[O-])c1,-10%,-4%,25%,-8%,8%,-25%
Cc1cc(C)c(NC(=O)C(=O)NCC(c2cccnc2)N2CCN(c3ccccc3F)CC2)c(C)c1 (stereo unspecified),-3%,-9%,nt,3%[11.4 µM],8%,?
O=C(c1ccco1)n1nc(-c2ccccc2)nc1NCc1ccc(F)cc1,-3%,-7%,nt,9%,0%,1%
CCc1ccccc1NC(=O)/C(C#N)=C\c1ccc(Sc2ccccc2)o1,0%,0%,2%,-4%,3%,-25%
CCOc1ccc(CNC(=O)CCC(=O)N2CC(C)Sc3ccccc32)cc1 (stereo unspecified),0%,1%,nt,4%,18%,13%
O=C(Nc1ccc2nc(-c3ccc(Br)o3)[nH]c2c1)c1cccs1,?,7%,0%,-1%,16µM*,18µM*
Clc1ccc(C2=NNC(=NCc3ccc4c(c3)OCO4)SC2)cc1,?,-7%,13%,1%,?,23µM*
CCC(C(=O)Nc1cc(F)ccc1F)n1nc(C)c2c(C)n(-c3ccc(C)cc3)nc2c1=O (stereo unspecified),?,6%,9%,2%,8%,23µM*
O=C(Cc1cccs1)Nc1ccc(F)c(S(=O)(=O)N2CCOCC2)c1,9%,-5%,-3%,5%,26%,-4%
O=C(Nc1ccccc1Cl)N1CCN(c2ccc3nnc(-c4ccc(F)cc4)n3n2)CC1,-9%,8%,-5%,-4%,-21%,?
O=C(O)c1cccc(N2C(=O)C=CC2=O)c1,nt,3%,nt,nt,nt,nt
O=C(CCc1ccccc1)NC(NC(=S)Nc1ccc(Br)cc1)C(Cl)(Cl)Cl (stereo unspecified),?,13%,1%,6%,21%,9.2µM*
O=C1CCCC2=C1C1(CCSCC1)N=C(Nc1nc3ccccc3o1)N2,8%,nt,nt,nt,nt,-2%
N#Cc1ccc(-c2cccs2)nc1SCc1c(F)cccc1Cl,-14%,-16%,nt,27%,-2%,-25%
CCN(CC)c1ccc(/C=C2/SC(=O)N(C(C)C)C2=O)o1,-30%,2%,2%,0%,3.2µM*,?
CC(=O)NC1=C(C#N)CCC1,nt,nt,nt,-1%,-10%[0.0914 µM],nt
COc1cccc(-n2c(SCc3ccccn3)nc3c(c2=O)SCC3)c1,-12%,17%,0%,5%[57.1 µM],23%[57.1 µM],1.8µM*
Cc1ccc2nc(-c3cc(NC(=O)/C=C/c4ccccc4)ccc3Cl)oc2c1,2%,-16%,nt,7%,26%,13%
O=C1c2ccc(Br)cc2C(=O)N1c1ccc(Cc2ccncc2)cc1,-14%,-3%,6%,4%,12%,21µM*
O=C(N/N=C/c1cc([N+](=O)[O-])ccc1O)c1cccc2cc[nH]c12,?,0%,3%,-4%,-1%,23µM*
COc1cc(/C=C/C(=O)Nc2ccc(OC)c(S(=O)(=O)N3CCOCC3)c2)ccc1OC(F)F,-26%,2%,nt,-17%,-14%,18µM*
COC1=C(Nc2ccc(O)cc2)C(=O)c2ccccc2C1=O,?,4%,-7%,-3%[57.1 µM],?,23µM*
O=C(Cc1cccs1)Nc1ccc(Cl)c(S(=O)(=O)N2CCOCC2)c1,-7%,-1%,1%,-2%[57.1 µM],6%[57.1 µM],16µM*
CC(=O)c1c(N2CCCCC2)nc(=S)n(Cc2ccccc2)c1C,2%,3%,-8%,9%,18%,-11%
Cn1nc(C(F)(F)F)c(C#N)c1N1CCN(c2ccccc2)CC1,-4%,7%,6%,-13%,-5%,?
CS(=O)(=O)N(Cc1ccccc1)c1ccc(C(=O)Nc2cccc(Cl)c2)cc1,-1%,-13%,nt,-2%,15%,?
CC/C(O)=C1\C(=O)CC(C)(C)CC1=Nc1ccccc1C,18%,-6%,11µM*,-7%,-2%,-7%

# Screening data: PubChem, National Center for Advancing Translational Sciences (NCATS)
